Results on 89 compounds are retold here after PubChem BioAssay AID1010 (Sanford-Burnham Center for Chemical Genomics, 2008).

Screen size: about 48,000 compounds; about 160 (0.33%) were called active.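 The calls were made as follows: active = survival measured by cellular ATP above 50% at 15 µg/ml in the first screen; inactive = the rest.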 The full list was thinned out, with actives kept by preference.

The test is described as follows: protection against thapsigargin ER stress killing – CSM14.1 cells, ATP luminescence, primary screen (AID 1010).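 Also: cell death triggered by about 15 µM thapsigargin; ATP read 24 h after thapsigargin was added; plate controls were thapsigargin with DMSO for no effect and DMSO without thapsigargin for full effect.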 As to conditions: CSM14.1 thapsigargin ER stress survival, stronger effect = higher value, screened at 15 µg/mL (by protocol).
`COc1ccc(C2/C(=C(\O)c3ccccc3)C(=O)C(=O)N2CCCCCC(=O)O)c(OC)c1` (centres undefined): the relative survival (cellular ATP) is -3.4% (inactive).

Regarding `COc1ccc(C2CC(=O)C3=C(C2)Nc2ccccc2NC3c2cc3c(cc2[N+](=O)[O-])OCO3)cc1` (centres undefined), the relative survival (cellular ATP) was -4.3% (inactive).

Consider `Cc1[nH]n(-c2ccccc2)c(=O)c1C(c1ccc(C(F)(F)F)cc1)c1c(C)[nH]n(-c2ccccc2)c1=O`, for which the relative survival (cellular ATP) is 4.8% (inactive).

Consider `Cc1nn(C(=O)C23CC4CC(CC(C4)C2)C3)c(C)c1Sc1ccc([N+](=O)[O-])cc1`, for which the relative survival (cellular ATP) was 6.7% (inactive).

As to `CCOc1cccc(-c2cc(C(=O)N3CCCCCC3)c3ccccc3n2)c1`, the relative survival (cellular ATP) was 3.9% (inactive).

`NC1=NC(=O)/C(=C/c2ccc(OCc3cccc4ccccc34)cc2)S1`: the relative survival (cellular ATP) is 2.9% (inactive).

As to `O=C(Nc1cccc(Br)c1)c1ccc(N2C(=O)c3cccnc3C2=O)cc1`, the relative survival (cellular ATP) was 4.6% (inactive).

Consider `O=C(Nc1cccc(F)c1)c1sc2ccccc2c1Cl`, for which the relative survival (cellular ATP) is 1.2% (inactive).

In the case of `O=C(CNC(=O)C(c1ccccc1)c1ccccc1)N/N=C/c1cn[nH]c1-c1ccccc1`, the relative survival (cellular ATP) was 49.7% (inactive).

For `COc1ccc(C2CC(=O)C3=C(C2)Nc2ccccc2NC3c2ccc(SC)cc2)cc1` (centres undefined), the relative survival (cellular ATP) is 7.4% (inactive).

As to `CC(NC(=O)C(F)(Cl)C(F)(F)F)c1ccccc1` (centres undefined), the relative survival (cellular ATP) was -2.2% (inactive).

Consider `NNC(=O)c1n[nH]c2c1CCCCCCCCCC2`, for which the relative survival (cellular ATP) was -1.8% (inactive).

For the compound `CCOc1cc(C2NC(=S)NC(C)=C2C(=O)Nc2ccccc2C)ccc1O` (centres undefined), the relative survival (cellular ATP) is -0.3% (inactive).

In the case of `COc1ccc(/C(O)=C2/C(=O)C(=O)N(CCCCCC(=O)O)C2c2ccccc2)cc1` (centres undefined), the relative survival (cellular ATP) is 2.4% (inactive).

With `COc1ccccc1/C=C1/SC(=S)N(CCC(=O)N2c3ccccc3Sc3ccc(Cl)cc32)C1=O`, the relative survival (cellular ATP) was 10% (inactive).

`COc1cc(OC)c(C2NC(=S)NC(C)=C2C(=O)Nc2ccc(Cl)cc2)cc1OC` (centres undefined): the relative survival (cellular ATP) was 7.2% (inactive).

Consider `COc1cccc(OCCOc2ccc(/C=C3/SC(=S)NC3=O)cc2OC)c1`, for which the relative survival (cellular ATP) was 10.2% (inactive).

Consider `COc1ccc(N2C(=O)c3ccc(C(=O)Nc4cccc(O)c4)cc3C2=O)cc1`, for which the relative survival (cellular ATP) is 2% (inactive).

On to `COc1ccc(NC(=O)/C(C#N)=C/c2ccccc2[N+](=O)[O-])cc1`, for which the relative survival (cellular ATP) is 2.4% (inactive).

As to `COc1ccc(C2CC(=O)C3=C(C2)Nc2ccccc2NC3c2cccc(Cl)c2)cc1` (centres undefined), the relative survival (cellular ATP) was 6.7% (inactive).

Regarding `CCOC(=O)c1ccc(NS(=O)(=O)c2cc(C(=O)Nc3ccccc3)ccc2C)cc1`, the relative survival (cellular ATP) was 4.6% (inactive).

Regarding `COc1ccc(C2CC(=O)C3=C(C2)Nc2ccccc2NC3c2cc(F)ccc2F)cc1` (centres undefined), the relative survival (cellular ATP) was -0.8% (inactive).

With `O=[N+]([O-])c1ccc(C2Nc3ccc(Br)cc3C3C=CCC32)cc1` (centres undefined), the relative survival (cellular ATP) is 6.4% (inactive).

With `COc1ccccc1CC(=O)Nc1ccc(F)cc1F`, the relative survival (cellular ATP) is 6.1% (inactive).

For the compound `COCCCN1C(=O)c2cccc3cccc(c23)C1=O`, the relative survival (cellular ATP) is 0.8% (inactive).

Turning to `Cc1cc(NC(=O)COC(=O)/C=C/c2ccc([N+](=O)[O-])cc2)no1`, the relative survival (cellular ATP) is 1.8% (inactive).

As for `C=CCc1c(C)nc(-c2ccccc2)nc1Nc1ccc(C(=O)O)cc1`, the relative survival (cellular ATP) was 0.2% (inactive).

With `COc1cccc(/C=N/NC(=O)c2cc(-c3ccc4ccccc4c3)n[nH]2)c1`, the relative survival (cellular ATP) was 5.9% (inactive).

Consider `O=C(c1ccc(C#CC2(O)CCCCC2)cc1)N1CCN(c2ccccc2Cl)CC1`, for which the relative survival (cellular ATP) was 94.4% (active).

`O=C(NC1CCCCCC1)c1ccc([N+](=O)[O-])o1`: the relative survival (cellular ATP) is -27.9% (inactive).

Regarding `COc1cc(OC)cc(C(=O)Nc2cccc(S(N)(=O)=O)c2)c1`, the relative survival (cellular ATP) is -2.7% (inactive).

`O=C(CSc1nnc(-c2cccs2)n1-c1ccccc1)c1cccc([N+](=O)[O-])c1`: the relative survival (cellular ATP) is -3.1% (inactive).

For the compound `COc1cc(OC)cc(C(=O)N/N=C(\C)CC(=O)Nc2ccccc2-c2ccccc2)c1`, the relative survival (cellular ATP) is 66% (active).

As to `O=C(/C=C/c1ccccc1Cl)c1ccc(NC(=O)c2cccs2)cc1`, the relative survival (cellular ATP) was 1.3% (inactive).

In the case of `CCn1c(C(O)c2cc(OC)ccc2OC)nc2ccccc21` (centres undefined), the relative survival (cellular ATP) is 1.7% (inactive).

For the compound `COc1ccc(C(=O)NC(N2CCCCC2)C(Cl)(Cl)Cl)cc1OC` (centres undefined), the relative survival (cellular ATP) was 3.6% (inactive).

For `Cc1ccc(NC(=O)CC2Nc3cc(C)c(C)cc3NC2=O)cc1` (centres undefined), the relative survival (cellular ATP) is 6.1% (inactive).

Turning to `O=S(=O)(O)c1cc(-n2nc3ccc4c(S(=O)(=O)O)cccc4c3n2)ccc1/C=C/c1ccccc1`, the relative survival (cellular ATP) is 6.1% (inactive).

As to `COc1ccc(C2/C(=C(\O)c3ccc(Cl)cc3)C(=O)C(=O)N2CCCn2ccnc2)cc1` (centres undefined), the relative survival (cellular ATP) is 13% (inactive).

Turning to `CC(=O)Nc1ccccc1NC(=O)COc1ccc(C)cc1C`, the relative survival (cellular ATP) is 6.5% (inactive).

Take `COc1ccc(C2Sc3ccccc3NC3=C2C(=O)c2ccccc23)cc1` (centres undefined): the relative survival (cellular ATP) is 5.1% (inactive).

On to `CSc1ccc(CN2CCN(C(=O)c3cccc(F)c3)CC2)cc1`, for which the relative survival (cellular ATP) is 7.7% (inactive).

As to `COc1ccc(CCN2C(=O)CC(Cc3ccc(Cl)cc3)C2=O)cc1OC` (centres undefined), the relative survival (cellular ATP) was 10.7% (inactive).

For `COC(=O)C1=C(C)NC2=C(C(=O)c3ccccc32)C1c1ccc(-c2ccc([N+](=O)[O-])cc2C)o1` (centres undefined), the relative survival (cellular ATP) was 7.6% (inactive).

Turning to `COC(=O)C1=C(C)N=c2s/c(=C\c3ccc(N(C)C)cc3)c(=O)n2C1c1ccccc1Cl` (centres undefined), the relative survival (cellular ATP) was 0.6% (inactive).

Consider `Clc1ccc(/C=N\N2CCN(C(c3ccccc3)c3ccccc3)CC2)cc1`, for which the relative survival (cellular ATP) is 9.1% (inactive).

In the case of `O=C1S/C(=C/c2ccc(-c3ccc(Cl)cc3Cl)o2)C(=O)N1c1ccccc1`, the relative survival (cellular ATP) was 7% (inactive).

Take `O=C1CCCC2=C1C(c1ccc(Cl)cc1)Nc1ccc(C(=O)c3ccccc3)cc1N2` (centres undefined): the relative survival (cellular ATP) was 72.5% (active).

`CCOc1ccc(N2C(=O)CC(NCc3cccnc3)C2=O)cc1` (centres undefined): the relative survival (cellular ATP) was 5.5% (inactive).

Consider `CC1=NN(c2ccc(S(N)(=O)=O)cc2)C(=O)/C1=C\c1ccc(-c2cc([N+](=O)[O-])ccc2C)o1`, for which the relative survival (cellular ATP) was -4.8% (inactive).

Take `COc1ccc(NC(=O)c2cccc(N3C(=O)c4ccc(C(=O)Nc5ccc(OC)cc5)cc4C3=O)c2)cc1`: the relative survival (cellular ATP) is 0.4% (inactive).

On to `COC(=O)C(C)NC(=O)CCC1CCCCC1` (centres undefined), for which the relative survival (cellular ATP) is 4.2% (inactive).

In the case of `CCOC(=O)C1=NN(C(=O)c2ccc(Cl)cc2)C(O)(C(C)(C)C)C1` (centres undefined), the relative survival (cellular ATP) was 11.8% (inactive).

Consider `COc1cc2ccccc2cc1C(=O)Nc1ccccc1C`, for which the relative survival (cellular ATP) is -5.9% (inactive).

For `COC(=O)C1=C(C)NC2=C(C(=O)CC(c3ccccc3)C2)C1c1cccc(I)c1` (centres undefined), the relative survival (cellular ATP) was 22.6% (inactive).

With `COC(=O)C(NC(=O)CCC1CCCCC1)C12CC3CC(CC(C3)C1)C2` (centres undefined), the relative survival (cellular ATP) was 13.9% (inactive).

Take `COc1ccc(C2C3=C(CC(C)(C)CC3=O)Nc3ccccc3N2C(=O)c2ccc(Cl)cc2)cc1OC` (centres undefined): the relative survival (cellular ATP) is 59.4% (active).

For the compound `CC(=O)c1ccc(NC(=S)NC(NC(=O)N(C)C)C(Cl)(Cl)Cl)cc1` (centres undefined), the relative survival (cellular ATP) was -1.5% (inactive).

With `Cc1cccc(C)c1OCC(=O)Nc1sc2c(c1C(N)=O)CCC2`, the relative survival (cellular ATP) was 10.1% (inactive).

In the case of `CC(=O)Nc1ccc(NC(=O)c2ccccc2-c2ccccc2C(=O)O)cc1`, the relative survival (cellular ATP) is 7.5% (inactive).

Regarding `Cc1ccc(Cl)cc1NC1=CC(=O)CC(C)(C)C1`, the relative survival (cellular ATP) is 10.7% (inactive).

For `CCN(CC)S(=O)(=O)c1ccc(NC(=O)c2ccc(OC)c(I)c2)cc1`, the relative survival (cellular ATP) is 0.8% (inactive).

For the compound `O=C(NCCCCOc1ccccc1)C(O)(c1ccccc1)c1ccccc1`, the relative survival (cellular ATP) is 5.8% (inactive).

In the case of `CCN1C(=O)/C(=C\c2ccc(OC)c([N+](=O)[O-])c2)C(C(=O)OC)=C1C`, the relative survival (cellular ATP) was 11.8% (inactive).

Consider `COC(=O)c1ccc(C2Nc3ccccc3NC3=C2C(=O)CC(c2ccccc2)C3)cc1` (centres undefined), for which the relative survival (cellular ATP) is 3.7% (inactive).

Consider `Cc1c(C(=O)Nc2ccc(NC(=O)c3ccc(C(C)(C)C)cc3)cc2)cccc1[N+](=O)[O-]`, for which the relative survival (cellular ATP) is 0.1% (inactive).

`COc1ccc(C2/C(=C(\O)c3ccc(F)cc3)C(=O)C(=O)N2c2nncs2)cc1` (centres undefined): the relative survival (cellular ATP) was -1.4% (inactive).

As for `O=C(Nc1ccc(Br)c(Cl)c1)C(c1ccccc1)c1ccccc1`, the relative survival (cellular ATP) is 4.5% (inactive).

For `O=C(N/C(=C/c1ccc(-c2cccc(C(F)(F)F)c2)o1)C(=O)N1CCOCC1)c1ccc(Cl)cc1`, the relative survival (cellular ATP) was 1% (inactive).

As to `COc1ccc(/C=C2\SC(=S)N(CC(=O)OCCN(C)C)C2=O)cc1`, the relative survival (cellular ATP) was -6.1% (inactive).

Regarding `C/C(CC(=O)Nc1ccc(Nc2ccccc2)cc1)=N\NC(=O)c1ccccc1C`, the relative survival (cellular ATP) was 16.5% (inactive).

In the case of `COC(=O)C1=C(C)NC2=C(C(=O)CC(c3ccc(OC)c(OC)c3)C2)C1c1ccc(OC)c(OC)c1` (centres undefined), the relative survival (cellular ATP) was 8.8% (inactive).

As to `COc1ccccc1C(=O)NN1C(=O)/C(=C2/C(=O)N(CC(=O)O)c3ccccc32)SC1=S`, the relative survival (cellular ATP) is 25.3% (inactive).

Regarding `CCN(C(=O)c1ccccc1)c1ccccc1`, the relative survival (cellular ATP) is -4.6% (inactive).

Take `Cc1ccccc1NC(=S)N1CCN(c2cccc(Cl)c2)CC1`: the relative survival (cellular ATP) was 6.6% (inactive).

As for `O=C(O)c1cc(-c2ccc(/C=N/Nc3ccc(Cl)c(Cl)c3)o2)ccc1Cl`, the relative survival (cellular ATP) is -2.2% (inactive).

Consider `COCCCNC(=O)c1ccccc1C`, for which the relative survival (cellular ATP) is 0.6% (inactive).

Consider `Cc1c(OCC(=O)c2ccc(F)cc2)ccc2c3c(c(=O)oc12)CCCC3`, for which the relative survival (cellular ATP) was 0.4% (inactive).

With `CN(C)CCOC(=O)CCN1C(=O)/C(=C/c2ccc(Cl)cc2Cl)SC1=S`, the relative survival (cellular ATP) is -20.4% (inactive).

Consider `CCOc1c(Br)cc(/C=C2/C(=O)NN(c3ccccc3)C2=O)cc1OC`, for which the relative survival (cellular ATP) was 5% (inactive).

With `C=CCOc1cccc(/C=N/NS(=O)(=O)c2ccc(Cl)cc2)c1`, the relative survival (cellular ATP) was 3.1% (inactive).

Turning to `C/C(=N\NC(=O)c1cccc([N+](=O)[O-])c1)c1cccnc1`, the relative survival (cellular ATP) was 2.9% (inactive).

Consider `Oc1c(/C=C2/C=Nc3ccccc32)sc(=S)n1Cc1ccccc1`, for which the relative survival (cellular ATP) was 11% (inactive).

In the case of `O=C1C(=O)N(Cc2ccccc2)C(c2ccc(F)cc2)/C1=C(/O)c1ccccc1` (centres undefined), the relative survival (cellular ATP) was 6.2% (inactive).

As for `O=C(CCc1ccccc1)Nc1ccccc1-c1ccccc1`, the relative survival (cellular ATP) is 2.5% (inactive).

On to `CC(C)=N/N=C1/NC(=O)C(CC(=O)Nc2ccc(C)c(C)c2)S1` (centres undefined), for which the relative survival (cellular ATP) was 2% (inactive).

On to `O=S(=O)(/N=C/c1ccccc1)c1cccs1`, for which the relative survival (cellular ATP) is 1.2% (inactive).

In the case of `CCCCS(=O)(=O)CC(O)COc1ccccc1` (centres undefined), the relative survival (cellular ATP) is 10.3% (inactive).

As to `Cc1c(OCC(=O)N(C)C)ccc2c3c(c(=O)oc12)CCCC3`, the relative survival (cellular ATP) is 4.4% (inactive).
